# Target: FNTB
# Assay: pooled miR-30 sensor sort-seq; sequence = guide strand
# Settings: shRNA
# Note: reference of the scale not given here.
row,Sequence,sensor-assay potency score (higher = more potent)
1,TTTGCCTGTTCTATGGACGTGA,0.213
2,TCCACCAGCTTGTTGCAGCGGC,-1.13
3,TTGTAAGAACTGAAGACCTCTT,0.275
4,AAGGTGTGGATACTGACCGGGT,-0.0926
5,TACAAGGTGGTTGAACTTGTAA,-0.905
6,TTTCAGATAATGGAAGTGCTTC,-0.367
7,TTTTCTTCTACTTTTGCCTGTT,0.0828
8,TATTGAAACGTATAAACCTTGT,-0.892
9,TAAACCTTGTCTGACTGGGGAG,-0.535
10,TTGACTGCTGCATATGTGGGTG,-0.313
11,AAGAACTGAAGACCTCTTGGAT,-0.153
12,TCTGTAGCCACTATCTGGGGGA,0.162
13,TTGTCGAAGGCCTCTTTTCAGA,-1.02
14,TATAAACCTTGTCTGACTGGGG,0.554
15,TTGAACTTGTAAGAACTGAAGA,-0.977
16,TACTTTTGCCTGTTCTATGGAC,-0.547

# Target: FOXK1
# Assay: as above
# Settings: shRNA
row,Sequence,sensor-assay potency score (higher = more potent)
1,TTCTTTGTGATAGAGCGACGTG,-0.986
2,TTTGGGAATACCGGTACTCTGG,-1.08
3,ATGAGGAACTCGAACTCGCGGC,-0.982
4,TTCAAAGAGAGGTTGTGCCGGA,0.647
5,TTTGATAAAGTAACGGTTCAAA,-0.935
6,TTGGGTCGCAAGGAGCTGCAAA,-0.645
7,TTGCTGCAAACTCTGCTGCCAG,-1.02
8,TTGCCGGCTAAACTGTTCGTGG,-1.1
9,TGATAGAGCGACGTGAACTGGA,0.268
10,TGGATCTTGATGGCCGTGCTGG,-0.887
11,TAAACTGTTCGTGGGAACCGCA,-0.882
12,TTTGACTCATCCTTGGGGCTGT,0.206

# Target: FOXN4
# Assay: as above
# Settings: shRNA
row,Sequence,sensor-assay potency score (higher = more potent)
1,ATGTTGATGAAGTCTACAGGAG,-1.25
2,ATTCCTGACATTATGGATGAGG,-0.583
3,TTGCCATCTGCTGCAGCCGAGG,-1.85
4,TTGAGATGAATGCACAGCCACG,-1.27
5,TCAGTGTTCATGTCGGTGCTGA,-0.14
6,TGAAGCTGTAGATCTCGCTCAC,0.304
7,TCCTCCATCTTGTCGATGCGGG,-1.47
8,TAGATCTCGCTCACAGGCAGGC,-0.142
9,TTCAGAGACAGGTTGTGCCGCA,0.475
10,TGAGTTTCGAATAATTCCTGAC,-0.212
11,TCAGCTTGTCCAACTCCTCAGG,-0.891
